The results in this text go back to PubChem BioAssay (EPA / NIEHS).

Test [1] can be described thus: ATG_M_06_XSP2: Attagene TRANS-FACTORIAL Multi-Species (XSP2) HepG2 Assay for M06 Transcription Factor (Internal Marker) (AID 2283811).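 Further: internal background marker reporter mRNA measured by RT-PCR and capillary electrophoresis; hits are increases in signal above the DMSO baseline.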 An outline of the steps:
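HepG2 cells transiently transfected with GAL4-UAS multi-reporter constructs, dosed 24 h with 3 nM 6-alpha-fluorotestosterone plus 1.5 nM norgestrel present to stimulate androgen receptor. Reporter mRNA quantified by RT-PCR, 6-FAM labelling, HpaI digestion and capillary electrophoresis; gain-of-signal fitted versus DMSO baseline.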

The test system of test [2] is turtle Estrogen Receptor (ERa), gene 101933533. Kind of test: ATG_trERa_XSP2: Attagene TRANS-FACTORIAL Multi-Species (XSP2) HepG2 Assay for turtle Estrogen Receptor (ERa) (AID 2283812).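 Further: human HepG2 liver cells transiently expressing turtle ERa-Gal4 chimeric receptor; actives raise reporter signal above DMSO so AC50 reflects agonist activity.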 An outline of the steps: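 HepG2 cells transiently transfected with GAL4-UAS reporter units expressing turtle ERa-Gal4 chimera. Reporter mRNA measured after 24 h dosing by RT-PCR, fluorescent labelling and capillary electrophoresis; gain of signal fitted versus DMSO.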

In test [3] the target is zebrafish Estrogen Receptor (ER1), esr1 (gene 259252) (UniProt P57717). Kind of test: ATG_zfER1_XSP2: Attagene TRANS-FACTORIAL Multi-Species (XSP2) HepG2 Assay for zebrafish Estrogen Receptor (ER1) (AID 2283816). The procedure, abridged:
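HepG2 cells transiently transfected with a GAL4-UAS reporter and a chimeric zebrafish ER1-Gal4 construct, dosed 24 h. Reporter mRNA quantified by RT-PCR, labelling, HpaI digestion and capillary electrophoresis, relative to DMSO.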

In test [4] the target is chicken Estrogen Receptor (ERa), ESR1 (gene 396099) (UniProt P06212). Kind of test: ATG_chERa_XSP2: Attagene TRANS-FACTORIAL Multi-Species (XSP2) HepG2 Assay for chicken Estrogen Receptor (ERa) (AID 2283817).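 Further: actives raise reporter signal above DMSO so AC50 reflects ER activation.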 An outline of the steps: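 HepG2 cells transiently transfected with multiplexed GAL4-UAS reporter units expressing chimeric chicken ERa-Gal4; 24 h compound exposure. Reporter mRNA measured by RT-PCR with 6-FAM labelling, HpaI digestion and capillary electrophoresis; gain-of-signal fitted versus DMSO.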

Test [5] concerns zebrafish Estrogen Receptor (ER2a), gene 317734. As to the kind of experiment: ATG_zfER2a_XSP2: Attagene TRANS-FACTORIAL Multi-Species (XSP2) HepG2 Assay for zebrafish Estrogen Receptor (ER2a) (AID 2283818).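 Further: hits raise reporter mRNA so AC50 reflects activation of zebrafish ER2a.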 An outline of the steps:
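HepG2 cells transiently transfected with GAL4-UAS reporter units and chimeric zebrafish ER2a-Gal4, exposed 24 h; medium contains 3 nM 6-alpha-fluorotestosterone and 1.5 nM norgestrel. Reporter mRNA quantified by RT-PCR, HpaI digestion, capillary electrophoresis; gain versus DMSO.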

Test [6] has as its system frog Estrogen Receptor (ER), gene 398734. Kind of test: ATG_frER1_XSP2: Attagene TRANS-FACTORIAL Multi-Species (XSP2) HepG2 Assay for frog Estrogen Receptor (ER) (AID 2283821).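 Further: hits raise reporter mRNA above DMSO baseline so potency means agonist or activator.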 An outline of the steps:
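HepG2, transient MRTU transfection, chimeric NR-GAL4/UAS reporters; 24 h compound exposure, 24-well. Readout: reporter mRNA via RT-PCR + capillary electrophoresis, fluorescence. Positive fit vs DMSO baseline.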

The test system of test [7] is zebrafish Estrogen Receptor (ER2b), gene 317733. As to the kind of experiment: ATG_zfER2b_XSP2: Attagene TRANS-FACTORIAL Multi-Species (XSP2) HepG2 Assay for zebrafish Estrogen Receptor (ER2b) (AID 2283823).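 Further: fitted upward as reporter gain over DMSO so potency reflects activation.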 The procedure, abridged: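 Transfect HepG2 with GAL4-UAS reporter constructs; dose chemicals, 24 h; isolate RNA, RT-PCR, FAM-label, HpaI digest; capillary electrophoresis. Gain-of-signal vs DMSO.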

Test [8] addresses GAL4 Transcription Factor (Internal Marker), GAL4 (gene 855828) (UniProt P04386). Kind of test: ATG_GAL4_XSP2: Attagene TRANS-FACTORIAL Multi-Species (XSP2) HepG2 Assay for GAL4 Transcription Factor (Internal Marker) (AID 2283814).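 Further: GAL4 reporter mRNA background control in MRTU transfected cells not a receptor target.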 An outline of the steps:
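HepG2 cells transiently transfected with GAL4-UAS reporter units, stimulated with 3 nM 6-alpha-fluorotestosterone plus 1.5 nM norgestrel, dosed 24 h. Reporter mRNA by RT-PCR/capillary electrophoresis; gain-of-signal fit versus DMSO, background control.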

Test [9] concerns chicken Androgen Receptor (AR), gene 422165. Kind of test: ATG_chAR_XSP2: Attagene TRANS-FACTORIAL Multi-Species (XSP2) HepG2 Assay for chicken Androgen Receptor (AR) (AID 2283819).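 Further: hits raise reporter mRNA above DMSO so potency is for activation.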 An outline of the steps: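 HepG2 cells transiently transfected with chicken AR–GAL4 chimeric reporter constructs, stimulated with 3 nM 6-alpha-fluorotestosterone plus 1.5 nM norgestrel, dosed 24 h. Reporter mRNA quantified by RT-PCR and capillary electrophoresis; gain of signal fitted versus DMSO.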

In test [10] the test system is frog Androgen Receptor (AR), gene 399456. Kind of test: ATG_frAR_XSP2: Attagene TRANS-FACTORIAL Multi-Species (XSP2) HepG2 Assay for frog Androgen Receptor (AR) (AID 2283824).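 Further: actives raise reporter signal above DMSO so AC50 reflects agonist-like induction.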 The procedure, abridged: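 HepG2 cells transiently transfected with GAL4-UAS reporter units and frog (Xenopus laevis) AR-Gal4 chimera; reporter mRNA measured 24 h after dosing by RT-PCR and capillary electrophoresis. Gain of signal fitted relative to DMSO baseline.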

The AC50 is the midpoint of the concentration-response curve, whichever way the signal moves.

Molecules are shown by their SMILES. Records with an inconclusive call do not appear. Active and inactive are the calls of the source. How the source made its calls: active means hit-call score of the fitted dose curve at least 0.9, where 1 is the maximum; inconclusive means response in the unintended direction; inactive means score below 0.9.

zebrafish Estrogen Receptor (ER1), esr1 (gene 259252), sequence (P57717 whole entry, looked up, the tested form may be a part): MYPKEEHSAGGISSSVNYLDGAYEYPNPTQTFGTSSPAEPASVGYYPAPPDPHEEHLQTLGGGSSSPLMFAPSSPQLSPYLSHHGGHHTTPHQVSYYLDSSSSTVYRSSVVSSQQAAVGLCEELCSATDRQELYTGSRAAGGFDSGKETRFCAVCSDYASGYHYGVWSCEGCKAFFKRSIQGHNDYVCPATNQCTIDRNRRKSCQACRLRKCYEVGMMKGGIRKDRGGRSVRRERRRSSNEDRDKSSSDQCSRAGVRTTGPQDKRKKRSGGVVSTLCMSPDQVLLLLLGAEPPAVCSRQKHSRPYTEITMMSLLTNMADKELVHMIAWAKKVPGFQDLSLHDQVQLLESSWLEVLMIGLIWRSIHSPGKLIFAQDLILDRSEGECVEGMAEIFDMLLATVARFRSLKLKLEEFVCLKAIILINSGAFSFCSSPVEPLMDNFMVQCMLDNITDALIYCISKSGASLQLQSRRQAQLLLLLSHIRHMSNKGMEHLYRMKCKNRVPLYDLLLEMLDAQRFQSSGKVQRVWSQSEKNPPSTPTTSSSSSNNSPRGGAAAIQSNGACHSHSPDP
chicken Estrogen Receptor (ERa), ESR1 (gene 396099), sequence (P06212 whole entry, looked up, the tested form may be a part): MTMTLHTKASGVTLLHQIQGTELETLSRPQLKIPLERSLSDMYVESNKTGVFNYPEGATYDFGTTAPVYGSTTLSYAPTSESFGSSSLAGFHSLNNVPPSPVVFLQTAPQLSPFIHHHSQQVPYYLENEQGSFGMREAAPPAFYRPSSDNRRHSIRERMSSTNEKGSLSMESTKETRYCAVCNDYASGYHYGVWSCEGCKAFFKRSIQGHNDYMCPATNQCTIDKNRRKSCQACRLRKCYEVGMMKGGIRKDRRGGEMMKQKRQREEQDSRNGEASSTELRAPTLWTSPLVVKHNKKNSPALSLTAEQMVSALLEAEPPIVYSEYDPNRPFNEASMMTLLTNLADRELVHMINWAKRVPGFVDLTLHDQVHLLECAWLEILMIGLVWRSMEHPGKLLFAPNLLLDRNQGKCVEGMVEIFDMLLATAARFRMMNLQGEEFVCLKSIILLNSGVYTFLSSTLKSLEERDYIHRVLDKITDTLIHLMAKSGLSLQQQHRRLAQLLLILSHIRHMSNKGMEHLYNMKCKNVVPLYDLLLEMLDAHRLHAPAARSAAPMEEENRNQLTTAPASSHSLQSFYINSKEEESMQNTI
GAL4 Transcription Factor (Internal Marker), GAL4 (gene 855828), sequence (P04386 whole entry, looked up, the tested form may be a part): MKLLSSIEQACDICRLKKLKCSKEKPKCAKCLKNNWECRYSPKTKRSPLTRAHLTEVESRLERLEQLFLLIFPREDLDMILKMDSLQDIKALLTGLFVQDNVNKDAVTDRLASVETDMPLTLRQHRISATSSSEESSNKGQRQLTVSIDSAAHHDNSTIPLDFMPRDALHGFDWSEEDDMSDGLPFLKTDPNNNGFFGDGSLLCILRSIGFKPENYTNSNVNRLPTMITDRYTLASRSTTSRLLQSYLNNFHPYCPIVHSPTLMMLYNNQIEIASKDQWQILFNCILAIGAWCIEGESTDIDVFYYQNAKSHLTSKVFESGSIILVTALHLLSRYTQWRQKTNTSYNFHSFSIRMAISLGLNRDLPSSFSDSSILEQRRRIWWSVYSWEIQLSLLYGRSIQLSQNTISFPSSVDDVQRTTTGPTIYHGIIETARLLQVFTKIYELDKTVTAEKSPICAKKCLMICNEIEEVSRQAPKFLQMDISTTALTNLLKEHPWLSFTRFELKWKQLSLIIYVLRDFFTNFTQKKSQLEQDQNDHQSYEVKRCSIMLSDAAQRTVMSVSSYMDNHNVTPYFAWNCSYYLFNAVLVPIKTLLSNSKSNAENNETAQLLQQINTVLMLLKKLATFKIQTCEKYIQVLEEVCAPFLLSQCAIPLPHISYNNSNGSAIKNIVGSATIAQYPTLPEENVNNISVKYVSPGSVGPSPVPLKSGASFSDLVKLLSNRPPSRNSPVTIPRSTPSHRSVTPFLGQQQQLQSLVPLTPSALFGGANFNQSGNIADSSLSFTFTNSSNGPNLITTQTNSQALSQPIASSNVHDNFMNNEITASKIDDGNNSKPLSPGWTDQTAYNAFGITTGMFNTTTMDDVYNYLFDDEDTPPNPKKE

`C[C@]12CC[C@H]3C(=CCc4cc(O)ccc43)[C@@H]1CCC2=O`: in [1], the compound was called inactive. Moreover, the AC50 in test [2] was 12.9 nM (active); in [3] it was 86 nM (active); in test [4] it was 14.6 nM (active); in test [5], 14.7 nM (active); in [6], 15.9 nM (active); in test [7] it was 25.8 nM (active).
As to `O=C(c1ccccc1)c1ccc(O)cc1O`, the call in [1], in test [8], in [9] and in test [10] was inactive. For the same compound, the AC50 in test [2] was 2810 nM (active); in [3], 10000 nM (active); in test [4] it was 2770 nM (active); in test [5] it was 4680 nM (active); in [6], 3760 nM (active); in test [7], 5040 nM (active).
